BJeLR lethal: MLPCN primary cell-based screen for lethality selective to Ras in HRASV12 cells | BJeLR (HRASV12) viability, CellTiter-Glo ATP luminescence, 48 h | inhibition, % (concentration not given with the values) | actives 0.17% (n = 300,000); in the data active means inhibition above about 50%; inconclusive means no clear call, values can overlap the other calls
PfHsp40 rescue: rescue of yeast from PfHsp40 toxicity, primary screen, S. cerevisiae, ATP luminescence. S. cerevisiae expressing PfHsp40, growth rescue. growth rescue, % at 12.5 µM. actives 0.68% (n = 340,000). AID 504582, 2011; in the data active means growth rescue above about 28%, passing the limit was not always enough; inconclusive means no clear call, values can overlap the other calls;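 further: yeast W303a lacking pdr1 and pdr3 grown in galactose medium; growth measured after three days at 30 °C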
RecA intein inh: Mtb RecA intein splicing inhibitors, primary screen, biochemical, fluorescence, HTS. Protein RecA (Mycobacterium tuberculosis (strain ATCC 25618 / H37Rv)), P9WHJ3. cell-free RecA intein splicing. inhibition, % (concentration not given with the values). actives 0.75% (n = 290,000). AID 2221, 2009; in the data active means inhibition above about 30%; inconclusive means no clear call, values can overlap the other calls;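 further: 0% = vehicle wells and 100% = reference inhibitor control wells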
Target sequence (P9WHJ3 whole entry, looked up): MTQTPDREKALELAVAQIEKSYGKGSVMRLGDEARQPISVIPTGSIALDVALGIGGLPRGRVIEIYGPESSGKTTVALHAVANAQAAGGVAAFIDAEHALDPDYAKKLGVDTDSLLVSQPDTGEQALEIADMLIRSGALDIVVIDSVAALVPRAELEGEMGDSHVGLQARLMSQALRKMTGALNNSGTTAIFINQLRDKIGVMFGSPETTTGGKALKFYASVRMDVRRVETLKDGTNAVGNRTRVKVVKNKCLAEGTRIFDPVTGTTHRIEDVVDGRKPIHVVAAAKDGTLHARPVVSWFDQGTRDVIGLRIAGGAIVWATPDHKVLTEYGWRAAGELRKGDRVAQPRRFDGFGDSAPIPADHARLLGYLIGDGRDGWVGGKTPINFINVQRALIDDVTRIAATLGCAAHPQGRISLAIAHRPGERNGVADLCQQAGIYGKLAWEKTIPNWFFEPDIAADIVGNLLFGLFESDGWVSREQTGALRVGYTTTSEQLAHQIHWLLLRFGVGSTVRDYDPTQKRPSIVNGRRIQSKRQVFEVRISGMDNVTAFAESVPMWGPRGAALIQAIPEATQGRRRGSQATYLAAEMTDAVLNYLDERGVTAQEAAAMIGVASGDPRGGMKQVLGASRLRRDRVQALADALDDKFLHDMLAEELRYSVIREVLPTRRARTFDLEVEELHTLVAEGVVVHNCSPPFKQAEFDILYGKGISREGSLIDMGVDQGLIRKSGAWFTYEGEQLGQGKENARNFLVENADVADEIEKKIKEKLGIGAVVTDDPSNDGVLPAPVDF
PrPC surface inh: inhibitors of human cell surface prion protein PrPC, primary screen, cell-based, TR-FRET | TR-FRET read-out | inhibition, % at 13.8 µM | actives 0.43% (n = 370,000) | AID 720596, 2013; in the data active means inhibition above about 24%; further: 0% = median of the test wells and 100% = reference compound wells
PrP UTR inh: inhibition of PrP 5' UTR reporter expression; cell-based PrP 5' UTR mRNA reporter, plate reader; inhibition, % (concentration not given with the values); actives 0.35% (n = 340,000); AID 488862, 2010; in the data active means inhibition above about 52%; further: 0 = median of the neutral control wells
SSB-PriA inh: inhibitors of Klebsiella pneumoniae PriA binding to SSB C-terminal tail, primary screen, biochemical, AlphaScreen. PriA–SSB C-terminal tail interaction (Klebsiella pneumoniae). AlphaScreen SSBct-PriA binding, biotinylated peptide. inhibition, % at 33 µM. actives 0.6% (n = 430,000); in the data active means inhibition mostly above about 37%, no sharp cut-off; inactive means mostly below about 20%;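 further: plate controls were negative control peptide for no effect and reference peptide for full effect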
Starred values were filed as active, the others as inactive; i = inactive; ? = inconclusive; . = no result shown; + = active, no number. Only some compounds are listed: those with a hit (about 1.9% of all), similar ones and a draw of the others.

SMILES | BJeLR lethal | PfHsp40 rescue | RecA intein inh | PrPC surface inh | PrP UTR inh | SSB-PriA inh
CCOc1ccc(N=c2cc(-c3ccc(OC)cc3)oc3ccccc23)cc1 | 1 | -1 | 5 | -5 | -4 | 39*
O=C(NNC(=O)c1cc(Cl)ccc1O)c1ccc(NS(=O)(=O)c2cccs2)cc1 | 4 | 351* | 16 | -5 | -16 | -6
Cc1onc(-c2ccccc2)c1C(=O)NC(=S)NNC(=O)c1cc(-c2ccc(F)cc2)n[nH]1 | 3 | 235* | 1 | -5 | -11 | 2
CC[n+]1c(/C=C/C=C/N(C(C)=O)c2ccccc2)sc2ccccc21 | 1 | 0 | 2 | 2 | -6 | 2
CCOC(=O)c1cc[n+](CC(=O)c2cccs2)cc1 | . | . | . | . | . | -4
COc1cccc(C(=O)N/N=C(/c2ccccc2)c2ccccn2)c1 | 88* | 324* | 1 | 4 | 13 | .
S=C(NCCc1ccccc1)Nc1ccccc1Cl | -15 | 0 | 0 | 3 | -53 | -11
Brc1ccc2ccc3cccnc3c2n1 | . | . | . | . | . | 33
OC(c1ccccc1)(c1ccccc1)c1ccncc1 | 6 | -1 | 2 | 15 | -26 | -9
CN(Cc1cnc2nc(N)nc(N)c2n1)c1ccc(C(=O)N[C@@H](CCC(=O)O)C(=O)O)cc1 | 76* | 5 | -14 | -14 | 45 | 12
O=c1[nH]c(=O)n(Cc2ccco2)c2c1C(C(F)(F)F)(C(F)(F)F)N=C(CCC1CCCCC1)N2 | 0 | 3 | 1 | 15 | -10 | -7
COc1ccc(-c2c[nH]c(=S)n2-c2ccc(OC(F)F)cc2)cc1 | . | . | . | . | . | 7
Cc1ccc(O)c(N=Nc2ccc(S(=O)(=O)N3CCOCC3)cc2)c1 | -9 | -1 | -2 | -24 | -39 | 39*
CCOC(=O)C1=NN(c2ccccc2)C(=O)/C1=C\c1ccc(N(C)C)cc1 | -4 | 81* | -4 | 4 | -5 | -5
COC(=O)c1c(C)oc2ccc(N(C(=O)c3ccncc3)S(=O)(=O)c3ccc(C)cc3C)cc12 | 15 | 4 | 56* | 6 | -29 | -13
C=CCN=c1scc(-c2ccc(C)cc2)n1/N=C/c1ccccn1 | . | . | . | . | . | +
COc1ccccc1N=Cc1c(C)[nH]n(-c2ccc(C)cc2C)c1=O | -1 | 58* | 1 | 6 | -16 | -5
O=C(c1oc(=O)c2ccccc2c1-c1ccccc1)N1CCN(C2CCCCC2)CC1 | -9 | 0 | 1 | -11 | 10 | -16
O=C(Nc1cc(C2CC2)nn1-c1nc(-c2ccccc2)cc(=O)[nH]1)c1cc2ccccc2o1 | . | . | . | . | . | -19
O=C(NCCN1CCN(c2ccccc2)CC1)C(=O)Nc1ccon1 | . | . | . | . | . | -9
Cc1cc(-c2ccccc2)n(-c2cc(NN=Cc3ccccc3O)ncn2)n1 | . | . | . | . | . | -8
Nc1cc2c(cc1[N+](=O)[O-])-c1ccccc1C2=NO | . | 73* | . | -39 | -19 | 3
Cc1ccccc1C(=O)ON=Cc1c(N2CCOCC2)n(C)c2ccccc12 | . | . | . | . | . | -7
COc1cc(/C=C2\SC(=N)NC2=O)cc(Br)c1O | . | . | . | . | . | -10
CC(=O)Nc1ccc(Br)c2ccccc12 | -1 | -1 | 1 | 21 | -4 | -1
SMILES | BJeLR lethal | PfHsp40 rescue | RecA intein inh | PrPC surface inh | PrP UTR inh | SSB-PriA inh
CCOC(=O)C1(Cc2cccc(Cl)c2)CCCN(C(=O)c2ccco2)C1 (stereo not drawn) | 4 | 1 | 7 | 5 | -28 | -6
COc1ccc(/C=C/c2ccc3cccc(O)c3n2)c(OC)c1OC | 8 | 33* | -1 | -21 | -31 | -4
COc1ccc2nc(-c3ccc(OC)c(NC(=O)c4ccco4)c3)cn2n1 | . | . | . | . | . | -20
COc1cccc(Nc2c(Nc3cccc(OC)c3)c(=O)c2=O)c1 | 5 | -1 | -6 | 8 | -10 | -8
CCn1c(O)c(N=Nc2cccc(S(=O)(=O)N3CCOCC3)c2)c(=O)n(CC)c1=S | -12 | 2 | 59* | -1 | -24 | -4
CC(=O)Nc1ccc(NC(=O)CSc2ncc(C(=O)Nc3ccc(Cl)cc3)c(=O)n2C)cc1 | -7 | . | 23 | . | -23 | -12
NC(=O)COC(=O)c1ccc(S(=O)(=O)N2CCCCCC2)cc1 | 3 | -1 | -1 | -1 | -16 | -13
COc1cccc(/C=C2\SC(=O)N(CCC(=O)NCCCn3ccnc3)C2=O)c1 | 4 | 0 | 2 | -7 | -38 | -1
c1ccc(-c2csc(Nc3ncccn3)n2)nc1 | . | . | . | . | . | 70*
CCn1nc(C)cc1C(=O)Nc1nc(C(C)(C)C)cs1 | . | . | . | . | . | 0
Cc1nc2ccc(NS(=O)(=O)c3ccc(OC(F)(F)F)cc3)cc2c(=O)n1-c1ccccc1 | . | . | . | . | . | -5
N#CCn1c(CCl)nc2ccccc2c1=O | 4 | 0 | 38* | -1 | -21 | 1
Cc1cccc(Nc2nc(N)c([N+](=O)[O-])c(N3CC(C)CC(C)C3)n2)c1 (stereo not drawn) | 0 | 64* | 7 | 0 | -9 | 50*
COc1cccc(OC)c1C(=O)NC(C)C12CC3CC(CC(C3)C1)C2 (stereo not drawn) | 1 | 84* | 1 | 8 | -14 | 4
CCCCOc1ccc(-c2csc(N)n2)cc1[N+](=O)[O-] | -3 | 141* | 4 | 6 | -79 | 17
CC1C(=O)NCCN1C(=O)Cc1ccc2c(c1)OCO2 (stereo not drawn) | . | . | . | . | . | -16
Cc1ccc([N+](=O)[O-])cc1S(=O)(=O)N(C(=O)c1ccncc1)c1ccc2oc3c(c2c1)CCCC3 | 9 | -1 | 43* | -4 | -6 | 2
CC(C(=O)NCCCn1ccnc1)(c1ccccc1)c1ccccc1 | -6 | 0 | 0 | 5 | -21 | 6
O=S(=O)(NCC(c1ccsc1)N1CCOCC1)c1cccc(Cl)c1 (stereo not drawn) | . | . | . | . | . | -9
CCOC(=O)c1cnc2ccc(C)cc2c1N(C)Cc1ccccc1 | 6 | 0 | 13 | -1 | . | -11
CCN(CC)S(=O)(=O)c1ccc(OC)c(C(=O)Nc2cccnc2)c1 | . | . | . | . | . | -6
COc1ccc(S(=O)(=O)Nc2ccccc2C(=O)Nc2ccc(OC)cc2[N+](=O)[O-])cc1 | . | . | . | . | . | 44*
N#CC1(c2ccccc2)CCCN1C(=O)c1ccccc1Br (stereo not drawn) | -1 | 1 | -1 | -6 | 3 | -9
N#CC(c1ccc(Cl)cc1)c1nc2ccccc2nc1C(F)(F)F (stereo not drawn) | 9 | 53* | 17 | -4 | -35 | -9
O=C(Nc1ccc(Cl)cc1)N1CCCN(c2ccc(C(F)(F)F)cc2[N+](=O)[O-])CC1 | 4 | 44* | 1 | 0 | -9 | -1
O=C(OCc1ccccc1)N1CCC2CC1c1c(Cl)cccc12 (stereo not drawn) | . | 32* | . | -5 | -10 | -15
CCOc1ccc(C(=O)NCc2ccccn2)cc1 | 12 | 0 | -3 | . | -11 | -11
Cc1ccc(NC(=O)c2cccc(S(=O)(=O)N(C)C3CCCCC3)c2)nc1 | -8 | 50* | 3 | 0 | -25 | -9
